Values without a mark were called inactive.
test system: HCC1569; experiment: H1.0 immunofluorescence intensity relative to DMSO (% of DMSO); higher = stronger H1.0 induction, active = 140 or more; settings: concentration: 10 µM; 24 h
Summary of the method: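 Treatment: HCC1569 and TDF cells, 800 per well in 384-well plates with RPMI and 10% FBS, were given compounds at 10 µM for 24 h at 37 °C, in triplicate. Readout: after 3.7% formaldehyde fixation, cells were stained with a rabbit anti-H1.0 antibody, an AlexaFluor 647 secondary and DAPI. Reported values are H1.0 nuclear intensity or cell number as percent of the plate control, taken as the median of replicates, with positional smoothing for HCC1569.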
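Note: TDF is a line of transformed human dermal fibroblasts of mesenchymal origin.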

SMILES | H1.0 immunofluorescence intensity
CN1CCC2(CCN3CCc4c(oc5ccccc45)C3C2)N(C)C1=O.Cl (stereo not drawn) | 110
CN(c1nc2ccccc2s1)C1CCN(CC(O)COc2ccc(F)c(F)c2)CC1.Cl.Cl (stereo not drawn) | 141 (active)
CCN(CCCl)Cc1ccccc1Br.Cl [DSP-4 hydrochloride] | 92.4
CP(=O)([O-])C1=CC[NH2+]CC1 | 102
CC=C(C)C(=O)OC1CCC2(C)C3CCC4C5(O)CC(O)C6(O)C(CN7CC(C)CCC7C6(C)O)C5(O)CC42OC13O (stereo not drawn) [Cevadine] | 93
CC(=O)[C@H]1CC[C@H]2[C@@H]3CC[C@H]4C[C@](C)(O)CC[C@]4(C)[C@H]3CC[C@]12C [(3alpha,5alpha)-3-hydroxy-3-methylpregnan-20-one] | 111
CCCC[N+]1(C)C2CC(OC(=O)C(CO)c3ccccc3)CC1C1OC12 (stereo not drawn) [Scopolamine N-butyl] | 100
CC(N)C(=O)OC(C)(C)Cc1ccc(Cl)cc1.Cl (stereo not drawn) [Alaproclate hydrochloride] | 88.6
COc1cc2c(c(OC)c1OC)-c1ccc(SC)c(=O)cc1C(NC(C)=O)CC2 (stereo not drawn) [Thiocolchicine] | 155 (active)
C=CCN1CC(C)N(C(c2ccc(C(=O)N(CC)CC)cc2)c2cccc(OC)c2)CC1C (stereo not drawn) | 87.8
NC(=O)CI [Iodoacetamide] | 170 (active)
CC12C(=O)OC(=O)C1(C)C1CCC2O1 (stereo not drawn) [Cantharidin] | 187 (active)
C#CC1(O)CCC2C3CCC4=CC(=O)CCC4=C3C=CC21CC (stereo not drawn) [Gestrinone] | 112
O.O=P1(N(CCCl)CCCl)NCCCO1 (stereo not drawn) [Cyclophosphamide monohydrate] | 103
COc1ccc(C(=O)c2c(C)n(CCN3CCOCC3)c3cc(I)ccc23)cc1 | 128
CCN(CC)C(=O)NC1C=C2c3cccc4[nH]cc(c34)CC2N(C)C1.O=C(O)C=CC(=O)O (stereo not drawn) [R(+)-Lisuride hydrogen maleate] | 92.7
Cl.O=C1CC2OCC=C3CN4CCC56c7ccccc7N1C5C2C3CC46 (stereo not drawn) | 94.2
Cc1cc(O)c2c(=O)c3c(O)cc(O)c4c5c(O)cc(O)c6c(=O)c7c(O)cc(C)c8c1c2c(c34)c(c78)c65 [Hypericin] | 94.4
C[N+]1(C)C2CC(OC(=O)C(CO)c3ccccc3)CC1C1OC12.[Br-] (single isomer, unassigned; (-)) [(-)-Scopolamine methyl bromide] | 101

SMILES | H1.0 immunofluorescence intensity
O=c1[nH]c2ccccc2n1C1CCN(CCCC(c2ccc(F)cc2)c2ccc(F)cc2)CC1 [Pimozide] | 144 (active)
CC12CCC3C(CCC4=C(O)C(=O)CCC43C)C1CCC2=O (stereo not drawn) [Formestane] | 111
CCS(=O)(=O)Nc1cccc(C(=C2CCCCC2)c2cnc[nH]2)c1 | 92.5
NC(Cn1cc(I)c(=O)[nH]c1=O)C(=O)O (stereo not drawn) [S-5-Iodowillardiine] | 111
C=CCN1CCC23c4c5ccc(O)c4OC2C(=O)CCC3(O)C1C5.Cl (stereo not drawn) [Naloxone hydrochloride] | 90.6
O=[N+]([O-])c1ncc[nH]1 [Azomycin] | 93.7
CCCCCC(C=CC=CCCCCCCCC(=O)O)OO (stereo not drawn) | 94.4
C=CCN1CCC23CCCCC2C1Cc1ccc(O)cc13.O=C(O)C(O)C(O)C(=O)O (stereo not drawn) [Levallorphan tartrate] | 100
CC1OC1P(=O)([O-])[O-].[Na+].[Na+] (stereo not drawn) [Phosphomycin disodium] | 101
CCOP(=O)(OCC)C(C)NC(=O)N(CCCl)N=O (stereo not drawn) | 90.6
CCC(C(N)=O)N1CCCC1=O (stereo not drawn) [Levetiracetam] | 101
CC1(CO)C(O)CCC2(C)C1CCC1CC3CC12CCC3(O)CO (stereo not drawn) [Aphidicolin] | 95.2
C=CC1CN2CCC1CC2C(O)c1ccnc2ccccc12 (single isomer, unassigned; (-)) [(-)-Cinchonidine] | 100
Cl.NCC(O)c1ccc(O)cc1 (racemic) | 93.1
COC1=CC2C3Cc4ccc(OC)c(O)c4C2(CCN3C)CC1=O (stereo not drawn) [Sinomenine] | 83.8
C[N+](C)(C)CCOC(=O)CBr.[Br-] [Bromoacetylcholine bromide] | 85.7
COc1ccc2c(c1O)-c1c(OC)c(OC)cc3c1C(C2)N(C)CC3.Cl (single isomer, unassigned; (+)) [(+)-Isocorydine hydrochloride] | 91.4
COc1cc2c(cc1OC)C(C)NCC2 (stereo not drawn) [Salsolodine] | 86.3
COc1ccc(C(=O)OC2CC3CCC(C2)N3C)cc1OC (stereo not drawn) [Convolvamine] | 90
